Compound activity (PubChem BioAssay)
BAZ2B inh – BAZ2B (human) inhibition | Q9UIF8 | AlphaScreen BAZ2B-H3K14Ac peptide displacement | Potency, µM (highest dose often 114 µM), for inactives: at the top dose activity change, negative = inhibition, actives largely listed as inhibitors | 360,000 compounds, 4.4% hits | AID 504333; further: on the % scale 0 is the no-effect control and ±100 the full control effect; nearly all actives have a fitted effect of over 60% in size
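In this displacement format the biotinylated H3(5-23) peptide acetylated at Lys14 serves as ligand at 50 nM, with BAZ2B at 50 nM in PBS pH 7.4 containing 0.01% Tween-20. Donor and acceptor beads are 10 ug/mL final.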
TDP1 inh – inhibitors of human tyrosyl-DNA phosphodiesterase TDP1. Q9NUW8. recombinant TDP1, AlphaScreen DNA substrate cleavage. Potency, µM (titrated, usually from 130 µM), for the others: at the top dose activity change, negative = inhibition, most hits filed as inhibitors. 350,000 compounds, 0.28% hits. AID 485290; further: on the % scale 0 is the no-effect control and ±100 the full control effect; nearly all actives have a fitted effect of over 40% in size
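Here, a 5' biotin and 3' phosphotyrosine-FITC DNA oligonucleotide reports Tdp1 activity: intact substrate bridges AlphaScreen beads, while cleavage leaves a 3' phosphate and drops signal. All incubations at room temperature.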
Sfp PPTase inh – inhibitors of Bacillus subtilis Sfp phosphopantetheinyl transferase | Q9F4F7 | Biochemical Sfp PPTase activity, qHTS | Potency, µM, inactives show largest response in the series, negative = inhibition, usual class: inhibitors | 310,000 compounds, 3.5% hits;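 further: the enzyme is Sfp with the accession as filed and its product quenches rhodamine fluorescence; 0% = enzyme reaction without inhibitor and -100% = no enzyme wells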
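Fluorescence-quenching assay with 15 nM Sfp, 5 uM rhodamine-CoA and 12.5 uM BHQ-2-labelled ybbR peptide in pH 7.6 Hepes/MgCl2 buffer. Enzyme was pre-incubated with compound for 15 min at room temperature. Rate was taken from the 30-min fluorescence change (525/598 nm).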
G9a inh – blocks human histone lysine methyltransferase G9a; Q96KQ7; G9a H3K9 monomethylation, AlphaScreen, 2 h; Potency, µM (series often up to 102 µM), inactives show at the highest dose activity, negative = inhibition, actives largely listed as inhibitors; 350,000 compounds, 8.8% hits; further: on the % scale 0 is the no-effect control and ±100 the full control effect; nearly all actives have a fitted effect of over 75% in size
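Compounds were preincubated with 20 nM G9a for 15 min, after which biotinylated H3K9 peptide (500 nM) and SAM (20 uM) started a 2 h room-temperature reaction. Monomethylated product was quantified by antibody-based AlphaScreen chemiluminescence.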
JMJD2A Tudor inh – JMJD2A Tudor domain (human) inhibition | O75164 | AlphaScreen JMJD2A-Tudor / H3K4me3 peptide binding | Potency, µM (titrated, usually from 114 µM), for inactives: at the top dose activity change, negative = inhibition, most hits filed as inhibitors | 390,000 compounds, 4.4% hits | AID 504339; further: on the % scale 0 is the no-effect control and ±100 the full control effect; nearly all actives have a fitted effect of over 50% in size
HP1b binding inh – HP1-beta chromodomain-methylated histone interaction inhibition. 390,000 compounds, 0.56% hits. Potency, µM (highest dose often 114 µM), inactives show top-dose activity change, negative = inhibition, usual class: inhibitors. AID 540317. P83916. AlphaScreen HP1-beta / biotin-H3K9me3 peptide binding; further: nearly all actives have a fitted effect of over 70% in size
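AlphaScreen: HP1-beta (50 nM) preformed 30 min with biotin-H3(1-18)K9me3 peptide (50 nM) in PBS pH 7.4, 0.01% Tween-20. Compound added for 30 min at RT, then streptavidin donor/nickel chelate acceptor beads (10 ug/mL) for 30 min.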
The depositor's hits bear a star; [ ] = another dose, or the depositor's remark. Compounds with a hit are over-represented: about 12% of the library has one in this group of screens. The call rests on the fitted dose curve; in most records, active means well fitted curve in the direction sought with a large enough effect; inconclusive means small, poorly fitted or top-dose-only effect, or another doubt; inactive means no such curve, though single readings can be large; an effect the other way counts as inactive or inconclusive. Potency means the concentration at half of the fitted maximal effect.

`O=C(CCl)Nc1cc(-c2ccccc2)nn1-c1ccccc1` gave BAZ2B inh 7%, TDP1 inh 8%, Sfp PPTase inh -10%, G9a inh inconclusive, JMJD2A Tudor inh -26% and HP1b binding inh 72%.
NC(=O)C(=CNc1nc(-c2ccc(Cl)c(Cl)c2)cs1)C(N)=O was read as BAZ2B inh 45µM*, TDP1 inh 6% and Sfp PPTase inh 22µM*.
For CN(C1=C(NC(=O)c2ccc(Cl)cc2)C(=O)c2ccccc2C1=O)c1ccccc1 the results were BAZ2B inh 8.9µM*, TDP1 inh -3%, Sfp PPTase inh -4%, G9a inh 8.9µM*, JMJD2A Tudor inh 4.5µM* and HP1b binding inh -91%.
CCc1cc2c(NCC(=O)O)ncnc2s1 was read as BAZ2B inh -2%, TDP1 inh 8%, Sfp PPTase inh 8%, G9a inh inconclusive, JMJD2A Tudor inh -10% and HP1b binding inh 28%.
For COc1cc(F)c(S(=O)(=O)N2CCN(S(=O)(=O)c3ccc4c(c3)OCCO4)CC2)c(F)c1 the results were TDP1 inh 1% and JMJD2A Tudor inh -7%.
`O=C(O)c1ccccc1NS(=O)(=O)c1ccc(NN=Cc2cccc(Cl)c2)c([N+](=O)[O-])c1` gave TDP1 inh 0%, JMJD2A Tudor inh 18µM* and HP1b binding inh 79µM*.
Screening O=C(COc1ccc(Br)cc1)NCCCNC(=O)c1ccncc1 returned BAZ2B inh 2%, TDP1 inh 1%, Sfp PPTase inh 4%, JMJD2A Tudor inh -9% and HP1b binding inh 34%.
Cc1c(C(=O)O)sc2nc(/C=C/c3ccccc3OC(F)F)[nH]c(=O)c12 was read as BAZ2B inh 71µM*, TDP1 inh 71µM*, Sfp PPTase inh inconclusive, G9a inh inconclusive, JMJD2A Tudor inh 16µM* and HP1b binding inh inconclusive.
`C=C(C)C(=O)Nc1cccc(C2=NOC3(C2)C[C@@H](C(N)=O)N(C(=O)CC(c2ccccc2)c2ccccc2)C3)c1` (some centres not stated) gave BAZ2B inh 13µM*, TDP1 inh 18µM*, Sfp PPTase inh 1%, G9a inh inconclusive, JMJD2A Tudor inh 20µM* and HP1b binding inh 20µM*.
`Cc1ccc(C(=O)NC(=S)NNC(=O)c2ccc([N+](=O)[O-])cc2)cc1` gave BAZ2B inh 0%, Sfp PPTase inh 14%, G9a inh 24%[0.501 µM], JMJD2A Tudor inh -28% and HP1b binding inh 3%.
Screening O=C(CSCCO)Nc1cccc2ccccc12 returned BAZ2B inh 11%, TDP1 inh 4%, Sfp PPTase inh -21%, G9a inh 50µM*, JMJD2A Tudor inh 1% and HP1b binding inh 38%.
`CCOc1ccc(C(=O)NC2CCCCCCC2)cc1` gave JMJD2A Tudor inh 12% and HP1b binding inh 28%.
`CCC(C)C(NC(=O)OC(C)(C)C)C(=O)NC1COC2CC(n3cc(F)c(=O)[nH]c3=O)OC12` (configuration not stated) gave TDP1 inh 10%, Sfp PPTase inh -3%, JMJD2A Tudor inh -14% and HP1b binding inh 19%.
`CNC(=S)N(CCc1c(C)[nH]c2ccc(OC)cc12)Cc1ccco1` gave BAZ2B inh inconclusive, Sfp PPTase inh 12%, G9a inh 50µM*, JMJD2A Tudor inh inconclusive and HP1b binding inh -6%.
O=Cc1cccn1-c1ccc(O)cc1 was read as BAZ2B inh 79µM*, TDP1 inh 8%, Sfp PPTase inh 6%, G9a inh -20%, JMJD2A Tudor inh -1% and HP1b binding inh 39%.
Screening CC(=O)N1CCN(S(=O)(=O)c2ccc(S(=O)(=O)NC3CCCCC3)cc2)CC1 returned BAZ2B inh -2%, TDP1 inh 3%, Sfp PPTase inh 8%, G9a inh 50µM*, JMJD2A Tudor inh -14% and HP1b binding inh 22%.
For COc1cccc(C(c2sc3nc(C)nn3c2O)N2CCc3ccccc3C2)c1 (configuration not stated) the results were BAZ2B inh -1%, TDP1 inh 1%, Sfp PPTase inh 32µM*, G9a inh 4µM*, JMJD2A Tudor inh 20µM* and HP1b binding inh 50µM*.
`S=c1[nH]nc(-c2ccncc2)n1/N=C/c1cccc(Cl)c1` gave BAZ2B inh -34%, TDP1 inh 2%, Sfp PPTase inh -11%, G9a inh 1µM*, JMJD2A Tudor inh 11µM* and HP1b binding inh 35%.
Screening CCOC(=O)c1ccccc1NC(=O)Cn1c(=O)n(-c2cccc(C)c2)c(=O)c2c1c1cc(C)ccc1n2C returned BAZ2B inh 2%, TDP1 inh 12%, G9a inh 3%[59 µM], JMJD2A Tudor inh -13% and HP1b binding inh 1%.
Screening O=C1CC(c2ccc(Cl)cc2)n2nc(N3C(=O)c4ccccc4C3=O)nc2N1 (configuration not stated) returned BAZ2B inh 79µM*, TDP1 inh -6%, Sfp PPTase inh -28%, G9a inh -33%[59 µM], JMJD2A Tudor inh inconclusive and HP1b binding inh 25%.
CCOC(=O)/C(C#N)=C(C)/C=C1\Sc2ccccc2N1CC was read as BAZ2B inh 4%, TDP1 inh 3%, Sfp PPTase inh 9%, G9a inh -4%[59 µM], JMJD2A Tudor inh -13% and HP1b binding inh 11%.
`O=C(NCCc1ccccc1Cl)c1sc2ncccc2c1-n1cccc1` gave BAZ2B inh 2%, TDP1 inh 5%, G9a inh -33%[59 µM], JMJD2A Tudor inh inconclusive and HP1b binding inh 27%[57 µM].
Screening COC1=C(Br)C(=O)c2ncccc2C1=O returned JMJD2A Tudor inh 6.3µM* and HP1b binding inh 10µM*.
Screening NCC1O[C@@H](O[C@@H]2C(O)[C@H](O[C@H]3OC(CO)C(O)C(N)C3O)[C@@H](N)C[C@H]2N)C(N)C(O)C1O (some centres not stated) returned TDP1 inh -6%[56.1 µM], Sfp PPTase inh 10% and G9a inh -1%[2.33 µM].
Screening CCN(CC)c1ccc(/C=N/N2CCN(c3ccccc3OC)CC2)cc1 returned BAZ2B inh 32µM*, TDP1 inh 13%, Sfp PPTase inh -22%, G9a inh 8.9µM*, JMJD2A Tudor inh 32µM* and HP1b binding inh 14µM*.
`CCOC(=O)N1CCC(Nc2c(-c3ccc(C)cc3)c(=O)c2=O)CC1` gave BAZ2B inh 3%, TDP1 inh 5%, Sfp PPTase inh -13%, G9a inh inconclusive, JMJD2A Tudor inh -6% and HP1b binding inh 37%.
